# Screening results (PubChem)
# An excerpt weighted towards active compounds, which were near 0.5% of everything screened.
# phage Ecoli inh = growth loss of phage-infected E. coli, primary screen, RecBCD inhibitor project, absorbance, with phage, HTS; 360,000 tested, 0.26% active; inhibition, % at 11.9 µM; in the data active = inhibition above about 11%
# E coli growth-1 = E. coli growth inhibition, primary screen, OD600. Escherichia coli growth, 23 h; hits give low values. OD600 absorbance (concentration not given with the values). 330,000 tested, 0.21% active. AID 1053175, 2014;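 active = OD600 absorbance below the run mean of sample wells minus 3.6 SD, in any replicate, cut at about 0.56 in these data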
# E coli growth-2 = E. coli V3065 growth inhibition, primary screen, counter-screen for AddAB inhibitor project, absorbance, OD600. 330,000 tested, 0.27% active. inhibition, % at 11.9 µM. 18 h;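 active = inhibition above the campaign's mean inhibition across all tested compounds plus 3 SD, cut at about 9.9% in these data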;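 also: uninfected addAB+ strain grown without phage in ampicillin broth; 0% = DMSO wells and 100% = ciprofloxacin 0.95 µg/ml wells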
# Tat transport = E. coli Tat export inhibitors, primary screen, MC4100, TorA-mCherry reporter, fluorescence, single point. inhibition, % at 10 µM. 340,000 tested, 0.036% active;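 active = mean replicate inhibition at least 50% and at least half of replicates individually reaching 50%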;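 also: exported cargo escapes ClpAP degradation while cytoplasmic cargo is degraded and loses fluorescence; 0% = median of neutral control wells and 100% = median of NaSCN control wells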
# AddAB inh = growth inhibition of E. coli expressing H. pylori AddAB, primary screen, AddAB inhibitor project, absorbance | 330,000 tested, 0.29% active | inhibition, % at 11.9 µM; in the data active = inhibition above about 12%;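 also: 0% = vehicle wells of infected cells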
# AddAB conf = growth loss of phage-infected E. coli expressing H. pylori AddAB, confirmation, AddAB inhibitor project, absorbance, E. coli V3065, T4 phage, triplicate. shares compounds with AddAB inh. OD; T4 phage with gene 2 nonsense mutations. inhibition, % at 11.9 µM. 880 tested, 64% active. AID 488942, 2010;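 active = mean inhibition above a set limit taken from the earlier primary screen, cut at about 13% in these data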;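 also: higher means less bacterial growth since AddAB block lets phage replicate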
# RecBCD counter = growth loss of RecBCD+ E. coli with mutant T4 phage, counter-screen for AddAB inhibitor project, absorbance, V66 E. coli; shares compounds with AddAB inh; OD growth; inhibition, % at 11.9 µM; 880 tested, 73% active;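 active = mean inhibition above the mean of solvent-only control wells plus 3 SD, cut at about 4% in these data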;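 also: optical density read after an 18 h incubation at 37 °C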
# Bact viability = bacterial viability inhibition counter-screen, confirmation, counter-screen for AddAB inhibitor project, absorbance. shares compounds with AddAB inh. absorbance (AddAB counterscreen). inhibition, % at 11.9 µM. 880 tested, 35% active. AID 488956, 2010; in the data active = inhibition above about 25%
# RecBCD conf = growth loss of phage-infected RecBCD+ E. coli, confirmation, RecBCD inhibitor project, absorbance, E. coli V66, T4 gene 2 phage. inhibition, % at 11.9 µM. 890 tested, 45% active. shares compounds with phage Ecoli inh. E. coli V66 + T4 2- phage, growth OD. AID 651982, 2013;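 active = mean inhibition over triplicates exceeding the hit threshold derived in the original primary screen, cut at about 11% in these data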
# Ecoli viability = E. coli viability inhibition, counter-screen for RecBCD inhibitor project, absorbance, high throughput; 890 tested, 29% active; AID 651983, 2013; inhibition, % at 11.9 µM; absorbance (OD) growth; shares compounds with phage Ecoli inh; in the data active = inhibition above about 20%;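 also: E. coli strain V66 grown with compound alone and no phage infection; 0% = bacteria with DMSO vehicle only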
# AddAB phage OD = growth loss of phage-infected AddAB-carrying E. coli, confirmation, counter-screen for RecBCD inhibitor project, absorbance, E. coli V3065, T4 phage; shares compounds with phage Ecoli inh; E. coli expressing H. pylori AddAB + T4 phage, OD growth; gene 2 mutant T4, recBCD-deleted host; inhibition, % at 11.9 µM; 890 tested, 45% active; AID 651984, 2013;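 active = mean inhibition above the solvent-only control wells' mean plus 3 SD, cut at about 22% in these data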;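 also: higher means less bacterial growth from phage killing when AddAB is blocked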
# Active calls of the source: *; . = no result given.
SMILES,phage Ecoli inh,E coli growth-1,E coli growth-2,Tat transport,AddAB inh,AddAB conf,RecBCD counter,Bact viability,RecBCD conf,Ecoli viability,AddAB phage OD
CC(=O)OC1C[C@@]2(C)C(CC(O)C3[C@@]4(C)CCC(O)C(C)C4CC[C@@]32C)C1=C(CCC=C(C)C)C(=O)O (stereo partly specified),.,0.631,.,.,.,.,.,.,.,.,.
CCOC(=O)c1cn(-c2ccc([N+](=O)[O-])cc2)c2cc(Cl)c([N+](=O)[O-])cc2c1=O,3.6,0.642,3.1,-3.2,1.9,.,.,.,.,.,.
CC(C)COc1ccc(Cc2cnc(N)nc2N)cc1,16.3*,0.242*,6.9,-4.7,12.3*,-1.4,9.2*,2.8,7.3,5.4,10.7
Cc1cc(NC(c2ccc(Cl)cc2)c2ccc3cccnc3c2O)no1 (stereo unspecified),22.7*,0.691,32.6*,-1.4,25.1*,24.7*,23.4*,20.6,13.7*,15.4,25.5*
CC(=NNC(=S)N1CCCCC1)c1ccccn1,4.1,.,.,.,.,.,.,.,.,.,.
CCC(=O)NC(c1ccc(Cl)cc1Cl)c1ccc2cccnc2c1O (stereo unspecified),22.2*,.,22.3*,0.7,20.1*,19.9*,19.1*,19.0,15.4*,16.9,27.3*
CC(C)CCN1C(Nc2ccccc2)=NCC1C (stereo unspecified),.,0.684,.,.,.,.,.,.,.,.,.
CCn1cc(C(=O)O)c(=O)c2cc(F)c(N3CCN(C(=S)NC(=O)c4cc(OC)cc(OC)c4)CC3)cc21,97.5*,0.083*,97.9*,21.7,98.0*,100.5*,100.4*,100.5*,104.5*,104.5*,105.6*
CC(=O)NC(C)c1cc(Cl)c2cccnc2c1O (stereo unspecified),0.5,0.631,-8.7,-6.2,-6.6,.,.,.,.,.,.
CCC(ONc1ccccc1C(F)(F)F)(C(=O)NN(C)C)c1ccccc1 (stereo unspecified),17.4*,0.503,22.8*,-10.0,100.5*,98.3*,13.9*,62.0*,11.5*,12.3,103.2*
Cc1ccc(SCCn2nc(C(=O)O)c3ccccc3c2=O)cc1,0.8,0.737,2.3,13.1,5.1,.,.,.,.,.,.
CCCNC(=O)c1cn(CC)c2cc(N3CCN(C)CC3)c(F)cc2c1=O,100.2*,0.0485*,99.6*,81.0*,98.1*,101.9*,100.8*,101.0*,102.7*,103.8*,103.0*
Cc1[nH]c(N=Nc2ccccc2)nc1N=Nc1ccccc1,11.9*,.,16.2*,-3.1,14.2*,10.1,8.2*,16.1,3.3,4.1,19.9
CNC(=O)Nc1cccc(C(F)(F)F)c1,10.1,0.698,5.1,0.0,7.9,.,.,.,.,.,.
Cc1cccc(N=Cc2c(C)[nH]n(-c3ccccc3)c2=O)n1,.,0.705,.,.,.,.,.,.,.,.,.
COc1cccc(/C=N/NC(=O)c2ccc(-c3ccccc3)cc2)c1O,19.1*,.,17.5*,2.0,18.9*,5.9,16.2*,4.3,6.5,10.1,18.8
O=C(C=Cc1ccccc1)c1cc(Br)ccc1O,1.9,0.642,.,1.3,.,.,.,.,.,.,.
CN1CCN(c2c(F)cc3c(=O)c(C(=O)O)cn4c3c2SCC4)CC1,98.5*,0.047*,98.0*,42.6,97.9*,101.7*,101.2*,103.4*,102.4*,104.1*,102.9*
